Test in all cases: DAPPL (digital affinity profiling via proximity ligation, sequencing); 10 mM Tris-HCl pH 7.5, 50 mM NaCl, 1 mM DTT, 4% glycerol, room temperature, 30 min; GST-TFs on glutathione beads, 16-mer random dsDNA library, 0.1% formaldehyde crosslink after washing; high values mean tight binding
One experiment deals with T1, FEV (Homo sapiens, UniProt Q99581 1-238).
T1 sequence: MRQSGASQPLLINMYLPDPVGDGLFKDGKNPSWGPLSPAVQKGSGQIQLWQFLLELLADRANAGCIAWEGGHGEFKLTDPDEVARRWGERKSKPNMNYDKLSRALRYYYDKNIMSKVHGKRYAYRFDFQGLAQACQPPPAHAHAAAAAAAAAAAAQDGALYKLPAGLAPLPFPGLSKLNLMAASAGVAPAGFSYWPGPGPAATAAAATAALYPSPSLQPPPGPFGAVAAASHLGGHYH
The conditions noted are these: protein: recombinant; tags: N-terminal GST; dsDNA, one strand shown. The method, boiled down:
(§1)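 Binding signal is given per hexamer as its read frequency for a factor divided by its frequency in the tag-only sample. GST-fused human transcription factors were expressed in yeast, captured on glutathione beads, barcoded with DNA and pooled with that sample, then incubated with 200 nmole of a 16-mer random double-stranded DNA library in Tris/NaCl/DTT/glycerol buffer for 30 min at room temperature. The pools were then washed, crosslinked, proximity-ligated, amplified by PCR and sequenced on an Illumina NextSeq500.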

The target in another experiment is ETV5 (Homo sapiens, UniProt P41161 1-510). The following applies: protein: recombinant; tags: N-terminal GST; dsDNA, one strand shown. The procedure, abridged:
as §1

In a further experiment the target is HSF1 (Homo sapiens, UniProt Q00613 1-529). The conditions noted are these: protein: recombinant; tags: N-terminal GST; chain copies: 3; dsDNA, one strand shown. The method, boiled down: as §1
A further experiment has as its target T2, SPIC (Homo sapiens, UniProt Q8N5J4 1-248).
T2 sequence: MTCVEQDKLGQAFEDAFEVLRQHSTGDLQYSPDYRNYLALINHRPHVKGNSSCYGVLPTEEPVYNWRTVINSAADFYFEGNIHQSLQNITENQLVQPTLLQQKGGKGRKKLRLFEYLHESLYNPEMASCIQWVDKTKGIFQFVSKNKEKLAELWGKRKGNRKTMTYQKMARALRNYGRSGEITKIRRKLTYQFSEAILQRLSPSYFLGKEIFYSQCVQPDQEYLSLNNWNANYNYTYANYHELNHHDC
The following applies: protein: recombinant; tags: N-terminal GST; dsDNA, one strand shown. The method, boiled down:
as §1

The next experiment deals with ELF4 (Homo sapiens, UniProt Q99607 1-663). The conditions noted are these: protein: recombinant; tags: N-terminal GST; dsDNA, one strand shown. The method, boiled down:
as §1

The target in the next experiment is T3, ELK4 (Homo sapiens, UniProt P28324-2 1-405).
T3 sequence: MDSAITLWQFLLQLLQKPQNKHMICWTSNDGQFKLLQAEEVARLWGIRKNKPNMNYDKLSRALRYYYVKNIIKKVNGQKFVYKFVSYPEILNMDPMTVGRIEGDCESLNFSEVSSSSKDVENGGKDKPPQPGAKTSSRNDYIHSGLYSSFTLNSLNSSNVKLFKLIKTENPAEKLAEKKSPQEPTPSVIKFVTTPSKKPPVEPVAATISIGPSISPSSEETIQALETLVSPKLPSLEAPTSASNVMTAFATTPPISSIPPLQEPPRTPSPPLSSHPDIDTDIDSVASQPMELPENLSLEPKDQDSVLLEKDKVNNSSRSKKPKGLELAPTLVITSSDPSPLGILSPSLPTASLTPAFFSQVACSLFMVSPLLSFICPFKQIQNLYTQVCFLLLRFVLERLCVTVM
The following applies: protein: recombinant; tags: N-terminal GST; dsDNA, one strand shown. The procedure, abridged:
as §1

Another experiment concerns the target T4, ETV2 (Homo sapiens, UniProt O00321 1-342).
T4 sequence: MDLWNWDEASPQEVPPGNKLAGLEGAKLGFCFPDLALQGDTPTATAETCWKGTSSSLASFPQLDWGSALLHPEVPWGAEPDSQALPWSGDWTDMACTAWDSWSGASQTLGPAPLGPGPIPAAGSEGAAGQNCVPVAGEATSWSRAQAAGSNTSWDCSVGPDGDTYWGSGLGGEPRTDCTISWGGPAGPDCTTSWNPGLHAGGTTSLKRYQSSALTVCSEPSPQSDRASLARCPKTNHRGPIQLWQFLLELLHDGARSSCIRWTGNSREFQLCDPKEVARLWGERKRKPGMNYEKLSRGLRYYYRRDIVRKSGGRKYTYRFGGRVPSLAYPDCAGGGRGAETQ
The following applies: protein: recombinant; tags: N-terminal GST; dsDNA, one strand shown. The procedure, abridged: as §1

In the next experiment the target is T5, ELF3 (Homo sapiens, UniProt P78545 1-371).
T5 sequence: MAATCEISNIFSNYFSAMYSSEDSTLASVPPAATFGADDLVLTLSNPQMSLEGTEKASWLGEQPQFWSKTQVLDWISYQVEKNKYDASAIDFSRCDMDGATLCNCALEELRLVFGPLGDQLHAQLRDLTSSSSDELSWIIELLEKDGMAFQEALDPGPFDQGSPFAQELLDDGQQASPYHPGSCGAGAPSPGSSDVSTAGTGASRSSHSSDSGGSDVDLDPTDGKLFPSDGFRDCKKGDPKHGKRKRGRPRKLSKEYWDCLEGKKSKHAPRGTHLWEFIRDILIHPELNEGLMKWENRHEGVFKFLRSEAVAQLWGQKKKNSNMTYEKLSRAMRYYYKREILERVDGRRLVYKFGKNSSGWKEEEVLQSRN
The following applies: protein: recombinant; tags: N-terminal GST; dsDNA, one strand shown. The method, boiled down: as §1

Another experiment deals with CRX (Homo sapiens, UniProt O43186 1-299). The following applies: protein: recombinant; tags: N-terminal GST; dsDNA, one strand shown. The procedure, abridged: as §1
Another experiment concerns the target ETV1 (Homo sapiens, UniProt P50549 1-477). The conditions noted are these: protein: recombinant; tags: N-terminal GST; dsDNA, one strand shown. The procedure, abridged: as §1
The target in the next experiment is T6, ERF (Homo sapiens, UniProt P50548 1-548).
T6 sequence: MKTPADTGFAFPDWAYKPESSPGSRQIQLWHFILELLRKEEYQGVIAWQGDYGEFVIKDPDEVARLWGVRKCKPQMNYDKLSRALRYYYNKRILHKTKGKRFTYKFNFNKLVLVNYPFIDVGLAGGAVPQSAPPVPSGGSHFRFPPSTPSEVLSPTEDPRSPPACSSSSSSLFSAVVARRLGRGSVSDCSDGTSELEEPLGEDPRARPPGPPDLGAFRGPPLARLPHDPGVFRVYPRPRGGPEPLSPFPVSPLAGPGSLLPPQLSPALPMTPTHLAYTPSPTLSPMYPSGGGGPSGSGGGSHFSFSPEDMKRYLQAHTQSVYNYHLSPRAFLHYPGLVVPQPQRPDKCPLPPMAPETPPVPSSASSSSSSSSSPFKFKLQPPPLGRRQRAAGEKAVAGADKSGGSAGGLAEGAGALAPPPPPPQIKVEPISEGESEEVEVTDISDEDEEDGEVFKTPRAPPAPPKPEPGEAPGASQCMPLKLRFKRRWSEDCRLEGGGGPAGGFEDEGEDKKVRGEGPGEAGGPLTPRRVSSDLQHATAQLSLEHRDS
The conditions noted are these: protein: recombinant; tags: N-terminal GST; dsDNA, one strand shown. The procedure, abridged: as §1

For a further experiment, the target named is T7, ETV3L (Homo sapiens, UniProt Q6ZN32 1-361).
T7 sequence: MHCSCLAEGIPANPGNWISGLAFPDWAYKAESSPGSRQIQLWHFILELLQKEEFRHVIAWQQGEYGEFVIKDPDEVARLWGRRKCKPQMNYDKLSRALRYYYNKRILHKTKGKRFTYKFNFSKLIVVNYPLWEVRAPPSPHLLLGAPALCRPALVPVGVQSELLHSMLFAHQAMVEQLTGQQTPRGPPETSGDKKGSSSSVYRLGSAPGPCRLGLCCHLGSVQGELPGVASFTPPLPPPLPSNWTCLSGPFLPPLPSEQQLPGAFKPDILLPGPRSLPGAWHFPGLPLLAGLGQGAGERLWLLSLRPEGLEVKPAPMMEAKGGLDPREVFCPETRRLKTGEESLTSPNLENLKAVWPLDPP
The following applies: protein: recombinant; tags: N-terminal GST; dsDNA, one strand shown. The procedure, abridged:
as §1

The target of the next experiment is T8, ETS2 (Homo sapiens, UniProt P15036 1-469).
T8 sequence: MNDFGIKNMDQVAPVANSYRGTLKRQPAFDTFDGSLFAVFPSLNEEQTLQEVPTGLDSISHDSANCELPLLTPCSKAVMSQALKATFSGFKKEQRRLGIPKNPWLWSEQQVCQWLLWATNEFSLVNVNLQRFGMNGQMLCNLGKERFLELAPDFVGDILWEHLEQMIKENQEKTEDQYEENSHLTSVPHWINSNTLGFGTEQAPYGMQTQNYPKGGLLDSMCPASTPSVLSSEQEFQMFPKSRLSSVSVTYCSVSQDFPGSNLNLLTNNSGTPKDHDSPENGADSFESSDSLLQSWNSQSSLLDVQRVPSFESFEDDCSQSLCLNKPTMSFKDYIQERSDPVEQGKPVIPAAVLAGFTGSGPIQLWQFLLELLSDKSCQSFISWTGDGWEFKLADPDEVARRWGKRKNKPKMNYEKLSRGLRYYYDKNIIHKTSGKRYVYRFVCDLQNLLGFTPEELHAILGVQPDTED
The following applies: protein: recombinant; tags: N-terminal GST; dsDNA, one strand shown. The method, boiled down: as §1

Another experiment addresses T9, SPDEF (Homo sapiens, UniProt O95238 1-335).
T9 sequence: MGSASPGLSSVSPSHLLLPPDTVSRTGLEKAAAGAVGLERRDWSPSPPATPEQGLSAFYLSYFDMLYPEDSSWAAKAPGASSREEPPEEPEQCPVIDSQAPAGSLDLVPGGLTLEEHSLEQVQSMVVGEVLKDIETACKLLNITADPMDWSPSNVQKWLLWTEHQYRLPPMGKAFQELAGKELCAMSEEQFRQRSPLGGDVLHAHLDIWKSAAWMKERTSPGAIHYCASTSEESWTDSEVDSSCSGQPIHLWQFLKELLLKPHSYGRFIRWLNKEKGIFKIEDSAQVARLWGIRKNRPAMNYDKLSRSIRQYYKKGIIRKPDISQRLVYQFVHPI
The conditions noted are these: protein: recombinant; tags: N-terminal GST; dsDNA, one strand shown. The procedure, abridged: as §1

The next experiment addresses T10, ETV7 (Homo sapiens, UniProt Q9Y603 1-341).
T10 sequence: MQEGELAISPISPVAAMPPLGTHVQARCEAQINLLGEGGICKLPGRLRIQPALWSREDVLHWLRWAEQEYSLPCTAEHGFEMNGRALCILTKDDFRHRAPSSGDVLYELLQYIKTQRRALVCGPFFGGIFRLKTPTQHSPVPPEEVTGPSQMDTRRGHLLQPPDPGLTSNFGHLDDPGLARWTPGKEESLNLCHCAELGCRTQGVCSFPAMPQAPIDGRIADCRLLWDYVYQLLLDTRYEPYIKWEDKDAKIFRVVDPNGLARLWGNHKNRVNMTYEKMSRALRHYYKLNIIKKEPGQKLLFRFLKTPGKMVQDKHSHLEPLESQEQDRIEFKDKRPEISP
The conditions noted are these: protein: recombinant; tags: N-terminal GST; dsDNA, one strand shown. The procedure, abridged:
as §1

A further experiment concerns the target T11, ELF5 (Homo sapiens, UniProt Q9UKW6-2 1-255).
T11 sequence: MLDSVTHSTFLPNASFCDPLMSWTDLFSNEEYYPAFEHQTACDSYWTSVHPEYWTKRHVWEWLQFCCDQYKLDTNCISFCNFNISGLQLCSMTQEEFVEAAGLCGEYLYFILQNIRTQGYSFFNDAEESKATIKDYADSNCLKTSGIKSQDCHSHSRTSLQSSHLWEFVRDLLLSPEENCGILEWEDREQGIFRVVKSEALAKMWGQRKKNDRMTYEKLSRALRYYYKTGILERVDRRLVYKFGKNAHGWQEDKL
The conditions noted are these: protein: recombinant; tags: N-terminal GST; dsDNA, one strand shown. The procedure, abridged:
as §1

The target in a further experiment is T12, ETV3 (Homo sapiens, UniProt P41162-2 1-143).
T12 sequence: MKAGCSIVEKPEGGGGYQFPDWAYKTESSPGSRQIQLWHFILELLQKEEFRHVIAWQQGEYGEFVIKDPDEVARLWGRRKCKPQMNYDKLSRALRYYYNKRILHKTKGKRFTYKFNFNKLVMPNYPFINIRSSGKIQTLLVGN
The conditions noted are these: protein: recombinant; tags: N-terminal GST; dsDNA, one strand shown. The procedure, abridged:
as §1

The next experiment addresses ETV6 (Homo sapiens, UniProt P41212 1-452). The following applies: protein: recombinant; tags: N-terminal GST; dsDNA, one strand shown. The method, boiled down: as §1

ETV6, sequence (P41212 whole entry): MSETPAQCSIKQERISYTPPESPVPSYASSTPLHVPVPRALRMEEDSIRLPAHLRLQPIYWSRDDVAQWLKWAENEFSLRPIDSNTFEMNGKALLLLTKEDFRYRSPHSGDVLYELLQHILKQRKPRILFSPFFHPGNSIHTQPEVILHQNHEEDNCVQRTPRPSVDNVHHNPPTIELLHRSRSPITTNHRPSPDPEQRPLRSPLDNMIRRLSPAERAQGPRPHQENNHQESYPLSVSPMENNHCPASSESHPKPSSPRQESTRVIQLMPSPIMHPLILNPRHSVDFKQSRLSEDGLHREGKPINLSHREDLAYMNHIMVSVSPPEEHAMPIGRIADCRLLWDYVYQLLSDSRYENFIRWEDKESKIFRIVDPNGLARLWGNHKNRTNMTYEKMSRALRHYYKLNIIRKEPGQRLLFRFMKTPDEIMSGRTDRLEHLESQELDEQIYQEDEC
ETV1, sequence (P50549 whole entry): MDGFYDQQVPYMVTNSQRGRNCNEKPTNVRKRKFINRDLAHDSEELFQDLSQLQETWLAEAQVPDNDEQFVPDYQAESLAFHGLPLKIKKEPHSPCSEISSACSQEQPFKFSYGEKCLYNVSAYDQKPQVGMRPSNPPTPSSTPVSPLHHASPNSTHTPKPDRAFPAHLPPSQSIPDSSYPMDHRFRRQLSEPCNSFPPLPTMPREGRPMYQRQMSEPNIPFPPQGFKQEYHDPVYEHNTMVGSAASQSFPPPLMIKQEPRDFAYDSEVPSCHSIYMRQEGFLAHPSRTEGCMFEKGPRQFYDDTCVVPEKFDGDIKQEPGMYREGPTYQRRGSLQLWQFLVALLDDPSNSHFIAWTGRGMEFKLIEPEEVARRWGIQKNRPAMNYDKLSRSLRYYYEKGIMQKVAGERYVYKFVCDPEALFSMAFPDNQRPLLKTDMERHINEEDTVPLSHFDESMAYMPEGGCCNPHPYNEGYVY
CRX, sequence (O43186 whole entry): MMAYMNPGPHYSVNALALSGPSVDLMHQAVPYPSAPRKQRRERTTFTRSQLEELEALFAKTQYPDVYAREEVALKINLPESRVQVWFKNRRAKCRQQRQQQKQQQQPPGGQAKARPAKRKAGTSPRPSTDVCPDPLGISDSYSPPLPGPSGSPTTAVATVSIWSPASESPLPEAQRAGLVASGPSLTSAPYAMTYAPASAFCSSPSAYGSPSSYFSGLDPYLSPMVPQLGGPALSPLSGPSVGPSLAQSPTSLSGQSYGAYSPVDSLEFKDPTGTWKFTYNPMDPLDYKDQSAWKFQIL
ETV5, sequence (P41161 whole entry): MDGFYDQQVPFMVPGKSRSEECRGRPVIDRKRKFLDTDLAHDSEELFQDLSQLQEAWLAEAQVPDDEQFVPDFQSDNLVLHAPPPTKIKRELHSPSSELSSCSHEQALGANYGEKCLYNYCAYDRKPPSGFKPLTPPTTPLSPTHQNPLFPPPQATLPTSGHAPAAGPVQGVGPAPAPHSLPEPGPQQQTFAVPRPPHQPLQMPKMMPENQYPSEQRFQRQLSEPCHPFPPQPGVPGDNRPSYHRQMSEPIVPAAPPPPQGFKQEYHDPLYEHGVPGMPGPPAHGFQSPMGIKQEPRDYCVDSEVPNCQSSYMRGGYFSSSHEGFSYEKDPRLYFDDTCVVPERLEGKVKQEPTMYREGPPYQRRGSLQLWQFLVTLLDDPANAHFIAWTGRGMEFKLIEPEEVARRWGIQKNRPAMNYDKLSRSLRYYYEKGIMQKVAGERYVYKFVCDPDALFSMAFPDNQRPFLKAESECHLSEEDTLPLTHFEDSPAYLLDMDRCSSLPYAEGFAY
ELF4, sequence (Q99607 whole entry): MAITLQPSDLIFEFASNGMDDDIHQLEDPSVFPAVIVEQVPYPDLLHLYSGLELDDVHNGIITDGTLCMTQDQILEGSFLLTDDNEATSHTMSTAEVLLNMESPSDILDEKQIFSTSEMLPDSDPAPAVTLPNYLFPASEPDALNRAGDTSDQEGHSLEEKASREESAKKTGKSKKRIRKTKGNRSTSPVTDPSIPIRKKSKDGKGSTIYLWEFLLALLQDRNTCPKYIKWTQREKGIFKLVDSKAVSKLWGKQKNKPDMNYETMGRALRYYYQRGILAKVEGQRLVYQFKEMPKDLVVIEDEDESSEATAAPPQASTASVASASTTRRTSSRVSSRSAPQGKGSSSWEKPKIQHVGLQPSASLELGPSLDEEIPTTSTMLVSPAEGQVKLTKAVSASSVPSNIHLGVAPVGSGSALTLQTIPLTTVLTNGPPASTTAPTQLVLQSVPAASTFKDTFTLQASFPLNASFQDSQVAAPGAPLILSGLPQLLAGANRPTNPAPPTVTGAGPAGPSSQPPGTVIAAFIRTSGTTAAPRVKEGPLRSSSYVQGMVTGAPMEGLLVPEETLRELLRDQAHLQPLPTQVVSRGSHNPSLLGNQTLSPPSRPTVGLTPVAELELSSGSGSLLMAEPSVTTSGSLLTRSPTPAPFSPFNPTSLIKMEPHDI
HSF1, sequence (Q00613 whole entry): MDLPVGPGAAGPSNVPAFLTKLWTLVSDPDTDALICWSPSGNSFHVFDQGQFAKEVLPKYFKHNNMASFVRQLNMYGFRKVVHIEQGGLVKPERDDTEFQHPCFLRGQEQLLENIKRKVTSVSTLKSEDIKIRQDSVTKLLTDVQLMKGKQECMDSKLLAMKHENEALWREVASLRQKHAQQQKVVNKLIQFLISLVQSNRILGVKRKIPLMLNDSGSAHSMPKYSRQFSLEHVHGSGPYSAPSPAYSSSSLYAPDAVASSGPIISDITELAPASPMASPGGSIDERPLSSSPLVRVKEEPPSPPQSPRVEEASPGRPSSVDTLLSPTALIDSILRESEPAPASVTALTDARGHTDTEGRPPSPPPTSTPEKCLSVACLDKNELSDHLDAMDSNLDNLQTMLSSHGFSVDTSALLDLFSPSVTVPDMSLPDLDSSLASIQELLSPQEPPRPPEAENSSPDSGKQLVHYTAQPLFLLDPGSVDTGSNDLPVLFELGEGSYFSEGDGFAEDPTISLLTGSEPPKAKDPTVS

As to CCTGGA, the binding signal in the experiment with FEV is 1.27 fold enrichment (6-mer frequency, TF over GST control); with ETV5, 1.47 fold enrichment (6-mer frequency, TF over GST control); with HSF1 it was 1.77 fold enrichment (6-mer frequency, TF over GST control); with SPIC, 1.42 fold enrichment (6-mer frequency, TF over GST control); in the experiment with ELF4, 1.47 fold enrichment (6-mer frequency, TF over GST control); with ELK4, 1.38 fold enrichment (6-mer frequency, TF over GST control). The binding signal with ETV2 is 1.51 fold enrichment (6-mer frequency, TF over GST control); in the experiment with ELF3, 1.12 fold enrichment (6-mer frequency, TF over GST control); with CRX, 1.41 fold enrichment (6-mer frequency, TF over GST control); with ETV1 it was 1.41 fold enrichment (6-mer frequency, TF over GST control); with ERF, 1.32 fold enrichment (6-mer frequency, TF over GST control); with ETV3L, 1.49 fold enrichment (6-mer frequency, TF over GST control). Also, the binding signal was 1.52 fold enrichment (6-mer frequency, TF over GST control) in the experiment with ETS2; 1.57 fold enrichment (6-mer frequency, TF over GST control) in the experiment with SPDEF; 1.34 fold enrichment (6-mer frequency, TF over GST control) in the experiment with ETV7; 1.74 fold enrichment (6-mer frequency, TF over GST control) in the experiment with ELF5; 1.37 fold enrichment (6-mer frequency, TF over GST control) in the experiment with ETV3; 1.44 fold enrichment (6-mer frequency, TF over GST control) with ETV6.

The values above are taken from article PMC7862700, “An all-to-all approach to the identification of sequence-specific readers for epigenetic DNA modifications on cytosine”.
